Compound activity (PubChem)
Rab9 promoter act – activates the Rab9 promoter. Huh7 Rab9 promoter-luciferase reporter, luminescence, 24 h. Potency, µM (highest dose often 9.22 µM), for the others: top-dose activation, negative = inhibition, usual class: activators. hit rate 2.8% among 320,000. AID 485297; further: % of control where 0% means no effect; nearly all actives have a fitted effect of over 60% in size
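Cell-based reporter: Huh7 stable for Rab9 promoter-driven luciferase, plated in reduced-serum medium with 10% FBS at 1500 cells/well, compound-treated 24 h at 37 °C, luminescence read after 10 min reagent.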
SMN2 splice up – SMN2 splice variant enhancement; Potency, µM (titrated, usually from 46.1 µM), inactives show at the highest dose activity change, positive = activation, actives largely listed as activators; AID 1458; HEK293 SMN2-luciferase splicing reporter, luminescence, 30-36 h; hit rate 2.8% among 210,000; further: % of control where 0% means no effect; nearly all actives have a fitted effect of over 55% in size
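HEK293 cells carry an SMN2 minigene-luciferase reporter in which exon 7 inclusion puts luciferase in frame. Cells were seeded at 2000 cells/well, attached for 10-12 hours, then exposed to compounds for 30-36 hours at 37C before ONE-Glo luminescence.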
Luc counter – counter-screen: inhibitors of Kinase-Glo firefly luciferase; hit rate 0.28% among 200,000; Potency, µM (series often up to 38.3 µM), for inactives: top-dose activity change, negative = inhibition, actives largely listed as inhibitors; AID 1379; Kinase-Glo luciferase, ATP luminescence, 8 min; further: on the % scale 0 is the no-effect control and ±100 the full control effect; nearly all actives have a fitted effect of over 60% in size
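Compounds were added to a substrate mix at pH 7.2 (50 mM imidazole, 10 uM ATP, within the enzyme's linear range), followed by Kinase-Glo detection reagent; luminescence was measured after 8 minutes at ambient temperature.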
FLuc counter – firefly luciferase modulation, counter-screen for miR-21 project; hit rate 6.9% among 360,000; purified FLuc, Km substrates, luminescence inhibition; AID 588342; Potency, µM (highest dose often 57.5 µM), for inactives: top-dose activity change, negative = inhibition, actives largely listed as inhibitors;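 further: plate controls were vehicle for no effect and reference inhibitor for full effect; nearly all actives have a fitted effect of over 55% in size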
Target sequence (P08659 whole entry, looked up): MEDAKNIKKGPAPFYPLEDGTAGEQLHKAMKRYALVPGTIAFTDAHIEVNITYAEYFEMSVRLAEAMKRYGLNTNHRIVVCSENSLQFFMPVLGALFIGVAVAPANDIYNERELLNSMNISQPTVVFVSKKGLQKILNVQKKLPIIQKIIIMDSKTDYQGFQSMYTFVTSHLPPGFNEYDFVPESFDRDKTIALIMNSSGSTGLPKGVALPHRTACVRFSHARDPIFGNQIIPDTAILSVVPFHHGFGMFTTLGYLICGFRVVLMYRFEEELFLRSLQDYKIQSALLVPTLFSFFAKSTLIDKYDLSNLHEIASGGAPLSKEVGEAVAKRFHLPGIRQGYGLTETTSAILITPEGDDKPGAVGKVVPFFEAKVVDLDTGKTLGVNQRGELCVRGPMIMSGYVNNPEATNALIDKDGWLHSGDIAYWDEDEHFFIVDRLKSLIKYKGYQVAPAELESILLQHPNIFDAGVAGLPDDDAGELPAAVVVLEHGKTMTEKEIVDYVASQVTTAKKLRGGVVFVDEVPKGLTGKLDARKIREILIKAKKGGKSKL
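Biochemical qHTS of compounds, final roughly 60 µM downward over six points, against 10 nM purified firefly luciferase using Km concentrations of substrates (10 uM D-luciferin, 10 uM ATP) in Tris acetate pH 7.5 buffer; luminescence output.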
NPC1 promoter act – activators of NPC1 promoter; AID 485313; hit rate 2.4% among 320,000; Potency, µM (top dose mostly 9.22 µM), for the others: at the top dose activation, hits mostly activators; Huh7 NPC1 promoter luciferase reporter, 24 h; further: % of control where 0% means no effect; nearly all actives have a fitted effect of over 60% in size
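Luminescence from an NPC1 promoter-driven luciferase reporter in stably transfected Huh7 cells was measured after 24 h compound treatment at 37 °C, followed by 10 min ambient incubation with luciferase detection reagent.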
The depositor's hits bear a star; ? = inconclusive; nt = not tested or not shown; [ ] = remark or other dose. The list is not random: actives were taken first. Their share in the collection is about 7.3%. The call rests on the fitted dose curve; in most records, active means well fitted curve in the direction sought with a large enough effect; inconclusive means small, poorly fitted or top-dose-only effect, or another doubt; inactive means no such curve, though single readings can be large; an effect the other way counts as inactive or inconclusive. Potency means the concentration at half of the fitted maximal effect.

SMILES	Rab9 promoter act	SMN2 splice up	Luc counter	FLuc counter	NPC1 promoter act
CSc1cccc(NC(=S)N2CCC(N(C)C3CCCCC3)CC2)c1	-3%	-34%	3%	-1%	-8%
Cc1ccc(-n2c(=O)c3c(c4cc(C)ccc4n3C)n(CC(=O)Nc3cc(C)cc(C)c3)c2=O)cc1	nt	nt	nt	0%	nt
COc1cccc(CNCCCSc2nnnn2C)c1OC	nt	nt	nt	-1%	nt
Cc1ccc(OCCNC(=O)c2ccccc2O)cc1	13%	nt	nt	?	1%
COc1ccc(N=Nc2ccc(O)c3ncccc23)cc1	-33%	nt	nt	-14%	-5%
CCOc1cc(C(=O)N/N=C/C(Br)=C/c2ccccc2)cc(OCC)c1OCC	-25%	-36%	3%	-3%	-22%
CCc1ccc(/C=N/Nc2ncnc3nc[nH]c23)cc1	1.3µM*	nt	nt	3µM*	2.8µM*
COc1ccc2c(c1)/C(=N/OC(=O)c1cccs1)CCC2	-1%	-28%	-7%	27µM*	0%
CN1CCSc2ccc(C(=O)Nc3cc(F)ccc3F)cc21	0.89µM*	nt	nt	2.1µM*	1.3µM*
COc1ccc(C2=Nn3c(nnc3-c3cccnc3)SC2)cc1OC	2%	?	4%	-2%	9%
COc1ccc(N=Cc2ccc(-c3ccccc3)o2)cc1	-12%	nt	-1%	3µM*	-3%
CC(C)(C)c1ccc(C(=O)NNC(=S)NC(=O)c2cccnc2)cc1	4%	nt	nt	19µM*	3%
CCn1cnc2cc(NCc3ccccc3Cl)ccc21	?	nt	nt	17µM*	?
O=C(Nc1ccc(-c2noc(-c3cccs3)n2)cc1)c1cccnc1	0.45µM*	1.3µM*	-1%	4.8µM*	1µM*
COc1cc(C=O)ccc1OCCCOc1ccccc1C(=O)O	?	14%	-5%	1.9µM*	?
CCN(CC(=O)O)C(=O)c1cccnc1	nt	-12%[9.22 µM]	-5%[7.66 µM]	nt	nt
Cc1ccc(SSc2cc(C)ccc2N)c(N)c1	0.79µM*	nt	nt	4.8µM*	1.1µM*
CCc1ccc2c(c1)[C@H]1OCC[C@H]1[C@@H](c1cccs1)N2	-22%	-23%	9%	15µM*	-16%
Cc1ccc(/C=C2/SC(=S)N(CCCC(=O)Nc3cc([N+](=O)[O-])ccc3O)C2=O)cc1	-19%	nt	nt	?	16%
COc1ccc(NC(=O)CSc2nccn2Cc2ccco2)c(OC)c1	?	nt	nt	19µM*	21%
O=C(/C=C/c1ccc(-c2cccc([N+](=O)[O-])c2)o1)N1CCOCC1	4µM*	nt	nt	?	?
O=C(Cn1nnc(-c2cccs2)n1)OC1CCCCC1	2%	-2%	-1%	13µM*	-2%
CCN(CC)c1ccc(NC(=O)Nc2ccccc2C(F)(F)F)cc1	3.2µM*	7%	-7%	-19%	?
COc1ccc(C2=NCN(c3ccc(C)cc3)C(=S)N2)cc1	2.8µM*	?	-6%	12µM*	?
Nc1nnc(-c2cc3ccccc3oc2=O)s1	1.6µM*	18µM*	-9%	?	?
SMILES	Rab9 promoter act	SMN2 splice up	Luc counter	FLuc counter	NPC1 promoter act
Cc1cccc(NC(=O)C2C3CCCCC32)c1 (centres undefined)	?	nt	nt	19µM*	?
CC(=O)Nc1cc(C)c2nc(NC(C)=O)sc2c1	26%	nt	nt	?	24%
CC(C)c1ccc2c(c1)C1Cc3ccccc3C1N2 (centres undefined)	8%	21%	-1%	15µM*	16%
COCC(C)N=C1NN=C(c2cc(C)n(Cc3ccccc3Cl)c2C)CS1 (centres undefined)	?	-16%	1%	7.6µM*	?
O=C(Nc1nnc(SCc2ccccc2F)s1)C1=COCCO1	3.5µM*	nt	nt	17µM*	2.5µM*
COc1ccc(NC(=O)c2nc(-c3ccc(C)cc3)n3c2CCCCC3)cc1	nt	nt	nt	-10%	nt
COc1ccc(N=C/C=C2\C=C(c3ccccc3)OC(C)(C)O2)cc1	3%	?	-4%	?	-1%
CC(=O)Nc1ccc2nc(NC(=O)c3ccc([N+](=O)[O-])s3)sc2c1	?	nt	nt	5.4µM*	22%
c1ccc(OCCSc2nnnn2C2CCCCC2)cc1	1µM*	11µM*	0%	2.1µM*	0.56µM*
NNC(=O)c1ccc(COc2ccc(Br)cc2)o1	1%	nt	nt	-8%	12%
Cc1cccc(CNC(=O)C2CCN(S(=O)(=O)c3cccc4nonc34)CC2)c1	nt	nt	nt	-2%	nt
C/C(=N\NC(=O)c1ccc(Cl)cc1)c1ccc(Br)s1	21%	-16%	-1%	?	16%
O=C(N/N=C/c1ccc2c(c1)OCO2)c1ccc2c(c1)OCO2	2.5µM*	nt	nt	?	2.2µM*
CC(=O)N1CCCc2cc(S(=O)(=O)N3CCC(C(=O)NCCC(C)C)CC3)ccc21	nt	nt	nt	1%	nt
COc1ccc(-c2cc(C(=O)Nc3c(C)n(C)n(-c4ccccc4)c3=O)c3ccccc3n2)c(OC)c1	0%	nt	nt	-3%	14%
Cc1cccc(NC(=O)c2ccc(N(C)C3CCCCC3)c([N+](=O)[O-])c2)n1	20%	4%	-3%	11µM*	26%
CSc1ccccc1NC(=O)C1CC(c2c(F)cccc2Cl)=NO1 (centres undefined)	16%	nt	nt	17µM*	14%
CCOc1ccc(-c2nnc(SCC(=O)N3CCOCC3)o2)cc1	2.2µM*	?	-2%	11µM*	?
COc1ccc2nc(N3C(=O)CC(Cc4ccc(C)cc4)C3=O)sc2c1 (centres undefined)	-2%	-7%	3%	?	0%
N#C/C(=C\c1ccc(-c2cc(Cl)ccc2Cl)o1)C(=O)Nc1cccc2ncccc12	-17%[46.1 µM]	nt	nt	nt	-5%[46.1 µM]
COc1ccc(NC(=O)Cn2ncc3c2-c2ccccc2OC3)cc1Cl	nt	-29%	nt	1%	nt
CCOc1ccc(C(=O)N/N=C/c2ccc(-c3ccc(S(=O)(=O)Nc4ncccn4)cc3)o2)cc1	-1%	13%	-5%	19µM*	8%
COc1ccc(Cl)cc1NC(=O)Cn1c(=O)n(Cc2ccco2)c(=O)c2cccnc21	nt	-13%	nt	3%	nt
